From PubChem BioAssay AID504336 (NMMLSC, 2011) come the findings set out here.

Several values for one entry are separate records, joined by “and”; a condition that tells them apart may be missing. Identical values can stand only once. A number with no mark means an inactive call.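 The calls were made as follows: active = compounds whose GFP signal falls below 65% of the DMSO control level; inconclusive = fewer than 70 yeast cells counted in the well; inactive = the rest.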

This test can be described thus: TOR branch reporter RPL19A-GFP response – cell-based, S. cerevisiae, third cherry pick, flow cytometry, confirmation (AID 504336).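 Also: median GFP fluorescence of all gated yeast cells by flow cytometry; ratio of well median fluorescence to plate mean of DMSO wells with DMSO = 100%.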 Conditions: S. cerevisiae RPL19A-GFP strain, 3 h, at 10 µM, hits give low values. (In flow cytometry, cells or beads pass a laser one at a time.)
Turning to `COCC(C)NC(=O)CCS(=O)(=O)c1nc(-c2ccc(OC)cc2)cc(C(F)(F)F)n1` (configuration not stated), the GFP response relative to DMSO was 98.3% and 102%.

Regarding `N#Cc1c(N)nc(N)nc1Nc1ccc(Br)cc1`, the GFP response relative to DMSO is 99.6%.

Consider `Cc1ccc2c(Cl)cc(Cl)c(O)c2n1`, for which the GFP response relative to DMSO was 82.6%.

Regarding `O=C(Nc1ccccc1)O/N=C1\CCCCC1c1ccc([N+](=O)[O-])cc1[N+](=O)[O-]` (configuration not stated), the GFP response relative to DMSO was 96.5%.

In the case of `C/C(=C\C(=O)c1ccc(C)cc1)Nc1cccc(O)c1`, the GFP response relative to DMSO was 99.3%.

Turning to `CC(=O)Nc1ccc(-c2nc3cc(Cl)ccc3o2)cc1`, the GFP response relative to DMSO is 99.3%.

As to `CSc1nc(S(C)(=O)=O)nc2[nH]c(=O)[nH]c12`, the GFP response relative to DMSO is 100%.

Take `CC1=NNC(=O)/C1=C\c1cn(-c2ccccc2)nc1-c1ccc(F)cc1`: the GFP response relative to DMSO is 89.7%.

As for `COc1ccccc1Nc1nc(NCCCN(C)C)nc(N)c1[N+](=O)[O-]`, the GFP response relative to DMSO is 99.1%.

`CCC(C)Nc1nc(N)c([N+](=O)[O-])c(Nc2cc(OC)ccc2OC)n1` (configuration not stated): the GFP response relative to DMSO was 96.5%.

Take `COc1ccc(NC(=O)O/N=C2/CCCc3ccc(OC)cc32)cc1`: the GFP response relative to DMSO was 104%.

With `CCN(CC)c1ncnc2ccc(Br)cc12`, the GFP response relative to DMSO is 98%.

As for `COc1ccccc1Nc1nc(NCCC(C)C)nc(N)c1[N+](=O)[O-]`, the GFP response relative to DMSO is 97.8%.

Regarding `Nc1[nH]c(=O)nc(Nc2ccccc2)c1N=O`, the GFP response relative to DMSO was 101%.

Turning to `C=CCNc1nc(N)c([N+](=O)[O-])c(Nc2ccccc2OC)n1`, the GFP response relative to DMSO is 102%.

Consider `COc1ccccc1Nc1nc(NCC(C)C)nc(N)c1[N+](=O)[O-]`, for which the GFP response relative to DMSO was 102%.

On to `CCN(CC)C(=O)Oc1ccnc2cc(Cl)ccc12`, for which the GFP response relative to DMSO was 103%.

Regarding `O=C(Nc1ccccc1)O/N=C1/CCCc2occc21`, the GFP response relative to DMSO was 100%.

On to `Cn1c(NCCO)nc2c(c1=O)C1(CCCCC1)Cc1ccccc1-2`, for which the GFP response relative to DMSO is 103%.

`CN(C)CCCNc1cc(O)c2ncccc2c1`: the GFP response relative to DMSO was 103%.

On to `Cc1cc(C)c(NC(=O)CC(=O)c2ccccc2)c(Cl)c1`, for which the GFP response relative to DMSO is 97.8%.

On to `COc1cccc2c(Cl)c(CCCl)c(C)nc12`, for which the GFP response relative to DMSO is 99.3%.
